Molecular target: T1, Arginase-2, mitochondrial (Homo sapiens) (UniProt P78540)
T1 sequence (whole entry): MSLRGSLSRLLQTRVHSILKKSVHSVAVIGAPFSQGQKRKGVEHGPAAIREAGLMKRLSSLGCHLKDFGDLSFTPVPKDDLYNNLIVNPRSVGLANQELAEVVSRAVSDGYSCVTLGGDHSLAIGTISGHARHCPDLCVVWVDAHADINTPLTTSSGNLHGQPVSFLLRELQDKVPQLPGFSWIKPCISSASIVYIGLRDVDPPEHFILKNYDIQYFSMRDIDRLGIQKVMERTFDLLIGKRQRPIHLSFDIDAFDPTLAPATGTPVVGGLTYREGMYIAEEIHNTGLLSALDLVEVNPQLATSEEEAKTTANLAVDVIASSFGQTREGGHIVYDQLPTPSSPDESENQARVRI
Experiment: in vitro enzyme assay to detect the production of urea directly proportional to the activity of Arginase II
Format: functional
Set-up: scale not given: in the data most compounds retested in dose-response had high values
Conditions: 33.3 µM

Structure (SMILES)	Percent Effect
CN(Cc1noc(C2CC2)n1)C1CCN(Cc2nnc(C3CC3)o2)C1 (stereo unspecified)	1.02%
CC(C)c1nn(C)c(N2CCOCC2)c1CNCC(=O)N(C)C	3.69%
CS(=O)(=O)NCc1ncn2c1CN(C(=O)CC1CCCC1)CCC2	-0.81%
Cc1nc(C2CCN(C(=O)CO)CC2)cc(N2CCOCC2)n1	22%
Cn1cc(CNCC2Cn3nnc(-c4ccccc4)c3CO2)cn1 (stereo unspecified)	13%
CS(=O)(=O)c1ccccc1C(=O)NCCCN1CCc2ccccc2C1	-0.887%
CCOC(=O)N1CCN(C(=O)c2ccc3ccn(C)c3c2)CC1	-8.74%
Cc1ccc(-c2cc(CN3CCCC(Cn4cncn4)C3)on2)cc1 (stereo unspecified)	1.84%
COc1ccc(C2CC(=O)Nc3c2nc2n3CCCC2)cc1OC (stereo unspecified)	0.35%
Cn1cc(CN2CCCN(C(=O)c3cn4ccccc4n3)CC2)cn1	-0.41%
CCc1ccc(NC(=O)C2OC(c3cccs3)=NN2C(C)=O)cc1 (stereo unspecified)	-0.443%
CC(=O)N1CCCN(CC(C)(O)c2cccc(C(F)(F)F)c2)CC1 (stereo unspecified)	-7.99%
c1ncn(CC2CN(Cc3noc(C4CC4)n3)CCO2)n1 (stereo unspecified)	-3.55%
Cc1c[nH]nc1C1CCCCN1C(=O)Cn1cc(Cl)cn1 (stereo unspecified)	3.1%
Cc1cnn(CC2CCCCN2CCCS(N)(=O)=O)c1 (stereo unspecified)	3.55%
Cn1cc(C(=O)N2CCCC(n3cccn3)C2)c2ccccc21 (stereo unspecified)	7.09%
CC(=O)N1CCC2(CC1)C(=O)N(CC1CC1)c1ccccc12	5.48%
CC1CCN(C(=O)c2cccc3ncccc23)CC1	-1.33%
O=C(c1cc2cc(F)ccc2[nH]1)N1CCC(Nc2cccnn2)CC1	-12.9%
Cc1nccn1-c1cccc(C2CCCN2S(=O)(=O)N(C)C)n1 (stereo unspecified)	-0.443%
CC(C)CN1CCN(C)C2(CCN(Cc3ccsc3)CC2)C1=O	1.83%

Molecular target: T2, Proteasome subunit beta (Trypanosoma cruzi) (UniProt O96673)
T2 sequence (whole entry): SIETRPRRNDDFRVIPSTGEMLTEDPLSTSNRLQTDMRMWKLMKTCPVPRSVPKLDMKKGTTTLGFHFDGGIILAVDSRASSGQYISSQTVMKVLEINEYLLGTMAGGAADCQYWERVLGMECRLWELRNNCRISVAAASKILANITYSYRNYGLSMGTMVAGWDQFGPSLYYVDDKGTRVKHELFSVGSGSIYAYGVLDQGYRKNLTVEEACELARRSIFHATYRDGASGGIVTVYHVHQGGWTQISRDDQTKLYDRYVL
Experiment: Trypanosoma cruzi proteasome chymotrypsin-like activity (TcProtChymo) assay.
Format: functional
Set-up: scale not given: in the data most compounds retested in dose-response had high values
Conditions: 9.37 µM

Structure (SMILES)	Percent Effect
CC(Nc1cccc(CN2CCOC2=O)c1)C(=O)N1CCNC1=O (stereo unspecified)	2.3%
COC[C@@H]1CC[C@H]2[C@H](CCN2S(=O)(=O)c2cccc(C)c2)O1	16.1%
O=C(c1ccc(F)cc1F)N1CC[C@H](O)[C@@H](N2CCOCC2)CC1	3.94%
COc1cccc(-n2nnc(C(=O)N3CCCC3)c2C)c1	7.25%
Cc1nc(C(=O)N2CCc3c(nc(-c4ccncc4)[nH]c3=O)C2)cs1	11.6%
CN1CCC/C1=N\S(=O)(=O)c1ccc(NC(=O)c2cccs2)cc1	12.5%
c1csc(-c2nc(CNC3CCc4ncnn4C3)cs2)c1 (stereo unspecified)	7.93%
Cc1ccc(C(=O)N2Cc3c(CN4CCCCC4)nn(C)c3C2)cc1C	17.9%
O=C1CC2(CCN(CC3CC3)C2)CN1c1ccc2c(c1)OCO2 (stereo unspecified)	21.6%
COCc1nc(C(=O)NS(=O)(=O)c2ccc(C)cc2C)cs1	-6.23%
Cc1nn(C)cc1CCC(=O)N1CCCC(n2cncn2)C1 (stereo unspecified)	2.97%
COCC(=O)N1CCC2(CCN(Cc3ccccn3)CC2)CC1	12.3%
COc1ccccc1OCC(=O)NS(=O)(=O)c1ccc(C)s1	6.49%
Cc1ncsc1C(=O)N(Cc1cccnc1)C1CC1	-1.45%
Cn1cnc2c1CCN(CCS(=O)(=O)c1ccccc1)C2	3.48%
CN(C(=O)Cc1c[nH]c2ccccc12)C1CCN(c2ccccn2)CC1	4.16%
CC1COCCN1C(=O)c1cccc(OCc2cscn2)c1 (stereo unspecified)	9.3%
Cn1cccc1C(=O)N1CCCC2(CCCN2Cc2cccnc2)C1 (stereo unspecified)	7.33%
CC(C)(C)c1n[nH]c(C2CN(C(=O)CCc3cscn3)CCO2)n1 (stereo unspecified)	0.597%
CN(Cc1noc(C2CC2)n1)C1CCN(Cc2nnc(C3CC3)o2)C1 (stereo unspecified)	17.4%

Structure (SMILES)	Percent Effect
CC(C)c1nn(C)c(N2CCOCC2)c1CNCC(=O)N(C)C	10.5%
CS(=O)(=O)NCc1ncn2c1CN(C(=O)CC1CCCC1)CCC2	2.91%
Cc1nc(C2CCN(C(=O)CO)CC2)cc(N2CCOCC2)n1	8.22%
Cn1cc(CNCC2Cn3nnc(-c4ccccc4)c3CO2)cn1 (stereo unspecified)	4.68%
CS(=O)(=O)c1ccccc1C(=O)NCCCN1CCc2ccccc2C1	17.1%
CCOC(=O)N1CCN(C(=O)c2ccc3ccn(C)c3c2)CC1	11.6%
Cc1ccc(-c2cc(CN3CCCC(Cn4cncn4)C3)on2)cc1 (stereo unspecified)	4.39%
COc1ccc(C2CC(=O)Nc3c2nc2n3CCCC2)cc1OC (stereo unspecified)	15.9%
Cn1cc(CN2CCCN(C(=O)c3cn4ccccc4n3)CC2)cn1	20.1%
CCc1ccc(NC(=O)C2OC(c3cccs3)=NN2C(C)=O)cc1 (stereo unspecified)	19.2%
CC(=O)N1CCCN(CC(C)(O)c2cccc(C(F)(F)F)c2)CC1 (stereo unspecified)	3.51%
c1ncn(CC2CN(Cc3noc(C4CC4)n3)CCO2)n1 (stereo unspecified)	-1.1%
Cc1c[nH]nc1C1CCCCN1C(=O)Cn1cc(Cl)cn1 (stereo unspecified)	15.1%
Cc1cnn(CC2CCCCN2CCCS(N)(=O)=O)c1 (stereo unspecified)	11.3%
Cn1cc(C(=O)N2CCCC(n3cccn3)C2)c2ccccc21 (stereo unspecified)	3.65%
CC(=O)N1CCC2(CC1)C(=O)N(CC1CC1)c1ccccc12	10.6%
CC1CCN(C(=O)c2cccc3ncccc23)CC1	3.48%
O=C(c1cc2cc(F)ccc2[nH]1)N1CCC(Nc2cccnn2)CC1	10.7%
Cc1nccn1-c1cccc(C2CCCN2S(=O)(=O)N(C)C)n1 (stereo unspecified)	8.05%
CC(C)CN1CCN(C)C2(CCN(Cc3ccsc3)CC2)C1=O	-2.49%

Source: ChEMBL document CHEMBL3988442, “University of Dundee, Small-Polar-MMV Screening Library” (2021)
